Data taken from PubChem BioAssay (NCI).
This is part of a sample that, as a whole, favours compounds with a hit. Of some 83,000 tested, about 20% had one in any assay.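 The test compound was applied at a single concentration to cells in 96-well plates for 48 hours, and percent growth was recorded.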 A number with no mark means an inactive call. Activity calls are given as the source filed them. Rule for the calls: active = growth percent below 10; inactive = the rest.

What was measured:
Assay in all cases: NCI-60 one-dose screen, 48 h (100 = growth as untreated, 0 = no growth, -100 = all killed)
Conditions in all cases: 10 µM unless noted
[1] = system: NCI-H23 lung
[2] = system: NCI-H226 lung
[3] = system: NCI-H322M lung
[4] = system: HOP-62 NSCLC
[5] = system: NCI-H460 lung
[6] = system: HOP-92 NSCLC
[7] = system: NCI-H522 lung
[8] = system: A549/ATCC NSCLC
[9] = system: 786-0 renal
[10] = system: DU-145 prostate
[11] = system: K-562 leukemia
[12] = system: MALME-3M melanoma
[13] = system: MDA-MB-231 breast
[14] = system: RXF 393 renal
[15] = system: SF-268 CNS
[16] = system: SF-295 CNS
[17] = system: SF-539 CNS
[18] = system: UACC-257 melanoma
[19] = system: M14 melanoma

| SMILES | growth [1] | growth [2] | growth [3] | growth [4] | growth [5] | growth [6] | growth [7] | growth [8] | growth [9] | growth [10] | growth [11] | growth [12] | growth [13] | growth [14] | growth [15] | growth [16] | growth [17] | growth [18] | growth [19] |
| --- | --- | --- | --- | --- | --- | --- | --- | --- | --- | --- | --- | --- | --- | --- | --- | --- | --- | --- | --- |
| O=C(N/N=C\c1ccccc1S(=O)(=O)O)N/N=C/c1ccccc1S(=O)(=O)O | 102% | 105% | 99.3% | 101% | 98.5% | 96.8% | 98.5% | 97.9% | 95% | 106% | 97.9% | 105% | 102% | 112% | 102% | 101% | 111% | 93.2% | 102% |
| COc1ccc2c(c1)c(-c1nc(-c3c[nH]c4ncccc34)cs1)cn2CCO | 62.5% | 36.5% | 47.6% | 53.7% | 46.3% | 48.6% | 36.8% | 66.9% | 59.5% | 56.5% | 43.5% | 75.9% | 51.5% | 30.1% | 66.6% | 57.9% | 50% | 91% | 59.3% |
| C=CCC(CCCC)(C(=O)OCC)C(=O)OCC | 98.8% | 106% | 109% | 111% | 117% | 96.2% | 94% | 103% | 94.9% | 121% | 104% | 106% | 105% | 105% | 113% | 113% | 100% | 100% | 96.8% |
| COc1ccc(C[n+]2c3ccccc3n3c4ccc(N)cc4ccc32)c(OC)c1OC | 48.9% | 61.4% | 102% | 52.9% | 73.6% | -0.227% (active) | 11% | 63% | 75.9% | 81% | 42% | 49.6% | 75.5% | 69.7% | 35% | 65.6% | 52.2% | 3.35% (active) | 87.5% |
| C#Cc1cccc(Nc2nc(C)nc3cc(NC(=O)CCl)ccc23)c1 | -55.6% (active) | -28.1% (active) | -31.3% (active) | -84.2% (active) | -64.1% (active) | -82% (active) | -77.5% (active) | 5.92% (active) | -72.5% (active) | -95.8% (active) | 0.173% (active) | -77.6% (active) | -73.1% (active) | -87.2% (active) | -67.2% (active) | -79.7% (active) | -92.8% (active) | -60.9% (active) | -27.5% (active) |
| COc1ccc(/C(C)=C(\c2ccc(Cl)cc2)c2ccc(OCCN3CCCCC3)cc2)cc1 | 57.9% | 89.4% | 68.8% | 68.6% | 24.6% | 70.3% | 78.3% | 38.5% | -5.84% (active) | 78.8% | 3.68% (active) | 35.1% | 45.7% | 33.5% | 59.2% | 7.09% (active) | 43.9% | 1.77% (active) | 4.01% (active) |
| CC(=C(c1ccc(OCCN2CCCCC2)cc1)c1ccc(OCCN2CCCCC2)cc1)c1ccc(Cl)cc1 | -82.4% (active) | -73.4% (active) | -97.2% (active) | -82% (active) | -82.4% (active) | -82.9% (active) | -76.9% (active) | -81.7% (active) | -90.9% (active) | -92.8% (active) | -65.7% (active) | -84.3% (active) | -85.1% (active) | -78.8% (active) | -77.2% (active) | -92.1% (active) | -94.9% (active) | -82.1% (active) | -81.9% (active) |
| C/C(Cc1ccc(Cl)cc1)=C(\c1ccc(OCCCN(C)C)cc1)c1ccc(OC(=O)Cc2ccccc2)cc1 | 101% | 110% | 105% | 92.2% | 110% | 101% | 70.5% | 105% | 104% | 106% | 91.8% | 111% | 108% | 109% | 97.6% | 100% | 105% | 103% | – |
| CN1CCN(Cc2ccc(NC(=O)c3cncc(C#Cc4cnc5ccc(Cl)nn45)c3)cc2C(F)(F)F)CC1 | -29.5% (active) | -58.3% (active) | -14.2% (active) | -15.7% (active) | -47.3% (active) | -16.3% (active) | -12.8% (active) | 4.24% (active) | -53% (active) | 4.06% (active) | 1.96% (active) | -63.1% (active) | -1.94% (active) | -52.8% (active) | -41.6% (active) | 9.72% (active) | -62% (active) | 3.9% (active) | -56.7% (active) |
| O=C(Nc1ccccc1O)c1ccc(CNC(=O)c2ccsc2Nc2ccnc(C(F)(F)F)c2)cc1 | 13.5% | 38.3% | 46.1% | 47.6% | 26% | -2.27% (active) | -24% (active) | 27.6% | 42.8% | 30.6% | 9.19% (active) | 9.89% (active) | 39.1% | 0.801% (active) | 40.2% | 2.43% (active) | 42.4% | 6.92% (active) | 45.2% |
| CNC1=CC(=O)c2c(C(=O)OC)c(C)[n+]([O-])c(C)c2C1=O | 40% | 82.1% | 71.9% | 97.9% | 28.2% | 106% | 23.3% | 55.3% | 97.9% | 68.7% | 71% | -46.2% (active) | 63.8% | 74.4% | 89.2% | 86.4% | 83.8% | 49.3% | 24% |
| Nc1c(C(=O)Nc2cccc(Cl)c2)sc2nc3c(cc12)CCCC3 | 103% | 83.6% | 108% | 91.8% | 100% | 82.7% | 80.3% | 81.7% | 89% | 104% | 48.3% | 102% | 93.3% | 103% | 102% | 91.6% | 86.9% | 79.1% | – |
| CC1=C(C(=O)Nc2nc(-c3ccc(Cl)cc3)cs2)[C@H](c2ccc(O)cc2)NC(=O)N1 | 101% | 87.8% | 88.3% | 99.1% | 104% | 100% | 90.5% | 95.1% | 97.8% | 98% | 96.8% | 99.6% | 90.2% | 104% | 87.1% | 95.7% | 99.3% | 105% | – |
| COc1cc(/C=C2\CN(S(=O)(=O)c3ccccc3)C/C(=C\c3cc(CN4CCCCC4)c(O)c(OC)c3)C2=O)cc(CN2CCCCC2)c1O | -74.7% (active) | 43.4% | -30.1% (active) | 104% | -62.6% (active) | -65.2% (active) | -46.8% (active) | 12.1% | -68.8% (active) | -93% (active) | -9.62% (active) | -77.6% (active) | -67.8% (active) | -88.3% (active) | -20.7% (active) | 76.5% | -84.6% (active) | 83.8% | -75.2% (active) |
| O=C(NC1CC(F)C1)c1cc2cccnc2n1-c1ccc(Cl)c(Cl)c1 (stereo unspecified) | 100% | 103% | 97.3% | 98.9% | 101% | 83% | 88.5% | 96.5% | 95.2% | 106% | 96.3% | 113% | 96.5% | 102% | 91.6% | 95.1% | 98% | 96.9% | 111% |
| O=c1c2c3c(sc2n2c(-c4cc(-c5ccccc5)no4)nnc2n1Cc1ccccc1)CCCC3 | 86.4% | 97.6% | 97.1% | 92.5% | 86% | 76.5% | 55.2% | 49.9% | 87.6% | 88.5% | 64.9% | 122% | 80.5% | 77.8% | 93.5% | 83.4% | 114% | 110% | 111% |
